PI5P4Ka inh: qHTS for Inhibitors of phosphatidylinositol 5-phosphate 4-kinase (PI5P4K); Phosphatidylinositol 5-phosphate 4-kinase type-2 alpha (Homo sapiens), P48426; actives 1.2% (n = 330,000); max response, %; AID 652105, 2013; PI5P4Kalpha enzyme, ADP-Glo luminescence, 60 min; hits give low values; active = max response of -50% or lower; inconclusive = between -30% and -50%; inactive = -30% or higher; also: value at the top dose of about 77 µM
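ADP-Glo luminescence end-point read after a 60 min room-temperature kinase reaction of PI5P4Kalpha plus substrate, initiated with ATP at 5 microM final. Buffer: 0.038 M HEPES pH 7.4, EGTA, 0.1% CHAPS, 5% DMSO.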
KAT2A inh: qHTS Assay for Inhibitors of GCN5L2. GCN5L2 HAT assay, ThioGlo1 CoA-SH fluorescence. Potency, µM (titrated, usually from 58.9 µM), hits mostly inhibitors. actives 0.21% (n = 390,000). AID 504327, 2011
Target sequence (Q92830 whole entry, looked up): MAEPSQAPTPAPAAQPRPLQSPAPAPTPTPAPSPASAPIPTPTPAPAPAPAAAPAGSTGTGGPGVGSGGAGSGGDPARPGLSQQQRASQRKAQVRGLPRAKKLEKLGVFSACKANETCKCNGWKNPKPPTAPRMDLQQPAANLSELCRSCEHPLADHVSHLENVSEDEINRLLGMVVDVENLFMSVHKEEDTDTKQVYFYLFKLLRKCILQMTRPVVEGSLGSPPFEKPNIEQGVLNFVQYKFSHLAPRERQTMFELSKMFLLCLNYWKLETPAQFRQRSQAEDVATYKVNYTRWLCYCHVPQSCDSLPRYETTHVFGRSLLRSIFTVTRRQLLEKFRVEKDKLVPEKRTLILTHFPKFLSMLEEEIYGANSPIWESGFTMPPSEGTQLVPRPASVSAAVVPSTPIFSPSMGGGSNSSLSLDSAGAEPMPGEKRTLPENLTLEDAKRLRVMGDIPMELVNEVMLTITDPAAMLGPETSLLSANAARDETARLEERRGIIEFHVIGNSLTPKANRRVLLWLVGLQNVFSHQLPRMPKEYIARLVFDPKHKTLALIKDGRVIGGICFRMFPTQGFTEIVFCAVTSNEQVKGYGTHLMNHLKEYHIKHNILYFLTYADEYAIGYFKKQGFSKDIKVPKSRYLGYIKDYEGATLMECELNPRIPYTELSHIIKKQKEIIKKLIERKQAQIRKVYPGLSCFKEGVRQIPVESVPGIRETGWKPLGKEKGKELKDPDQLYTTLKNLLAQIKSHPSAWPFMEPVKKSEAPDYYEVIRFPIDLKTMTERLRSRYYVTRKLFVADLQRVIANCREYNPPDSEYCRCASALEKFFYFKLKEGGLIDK
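GCN5L2 (20 nM) in 50mM HEPES pH 7.5, 0.1mM EDTA, 0.01% Tween-20 preincubated 15 min with compounds at room temperature. Reaction started with H3(1-25) 75uM, acetyl-CoA 70uM, ThioGlo1 50uM; CoA-thiol fluorescence (Ex340/Em540) read at 0 and 20 min.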
VDR inh: Inhibitors of the vitamin D receptor (VDR): qHTS; AID 504847, 2011; actives 0.93% (n = 400,000); VDR-SRC2-3 peptide fluorescence polarization, 2 h; Vitamin D3 receptor (Homo sapiens), P11473; Potency, µM, usual class: inhibitors
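The screen uses fluorescence polarization to detect compounds that interfere with recruitment of the SRC2-3 coactivator peptide to VDR; plates are read after 2 h at room temperature.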
PLK1 PBD inh: qHTS for Inhibitors of PLK1-PDB (polo-like kinase 1 - polo-box domain): Primary Screen. actives 2.8% (n = 360,000). Plk1 PBD binding of FITC phosphopeptide, fluorescence polarization. Serine/threonine-protein kinase PLK1 (Homo sapiens), P53350. AID 720504, 2013. Potency, µM, hits mostly inhibitors; also: series mostly up to about 57 µM; nearly all actives have a fitted effect of over 65% in size
Rango complex inh: qHTS Assay for Inhibitors of Rango (Ran-regulated importin-beta cargo) - Importin beta complex formation | Importin subunit beta-1 (Homo sapiens), Q14974 | Rango CFP/YFP FRET sensor + importin beta, 45 min | Potency, µM (titrated, usually from 92.2 µM) | actives 0.031% (n = 340,000); calls by dose curve; also: nearly all actives have a fitted effect of over 15% in size
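FRET biosensor Rango (snurportin 1 IBB between N-terminal EYFP and C-terminal Cerulean), 50 nM in PBS/1 mM DTT/0.02% Tween-20/0.1% BSA, preincubated 5 min RT with compound; 0.125 microM importin beta added, 45 min RT, CFP/YFP FRET ratio read.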
Rango release inh: qHTS Assay for Inhibitors of RanGTP induced Rango (Ran-regulated importin-beta cargo) - Importin beta complex dissociation; Biochemical FRET Rango-importin beta, RanGTP-induced dissociation; Potency, µM (doses to about 46.1 µM); actives 0.071% (n = 340,000); AID 540253, 2011; calls by dose curve; also: nearly all actives have a fitted effect of over 45% in size
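Quantitative HTS using a FRET biosensor: 0.1 uM Rango, 0.25 uM importin beta, 0.6 uM Ran, 2 mM GTP, 0.2 uM RCC1 final, PBS with DTT, Tween-20 and BSA. Post-read taken 45 min after Ran addition.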
Of the large screens only hits and unclear results are named; the others gave an inactive call; ! = repeats disagree; [ ] = dose if it differs, or a comment. Compounds with a hit are over-represented: about 3.6% of the library has one in this group of screens. Unless noted, calls follow the shape of the dose curve; as a rule, active = well fitted curve in the direction sought with a large enough effect; inconclusive = small, poorly fitted or top-dose-only effect, or another doubt; inactive = no such curve, though single readings can be large; an effect the other way counts as inactive or inconclusive.

O=C(O)c1cccc(N2C(=O)C3CC=C(Cl)CC3C2=O)c1 (stereo not drawn)	VDR inh inconclusive, PLK1 PBD inh 24µM
CCc1cccc(NC(=O)CSc2ncc3c(n2)-c2ccccc2N(Cc2ccccc2C)S3(=O)=O)c1	none (no result: PI5P4Ka inh, PLK1 PBD inh, Rango complex inh, Rango release inh)
COc1ccc(S(=O)(=O)NC(C)CCc2ccccc2)cc1 (stereo not drawn)	PI5P4Ka inh inconclusive, VDR inh inconclusive, PLK1 PBD inh 5.32µM
Cc1ccc(CCNC(=O)Cn2ncc3c(=O)oc4ccccc4c32)cc1	none (no result: PI5P4Ka inh, PLK1 PBD inh, Rango complex inh, Rango release inh)
O=C(OCc1nc2scc(-c3ccccc3)c2c(=O)[nH]1)c1cccc([N+](=O)[O-])c1	PLK1 PBD inh 30µM
CCC(C)C1NC(=O)C(Cc2ccc(O)cc2)NC(=O)C(N)CSSCC(C(=O)N2CCCC2C(=O)NC(CC(C)C)C(=O)NCC(N)=O)NC(=O)C(CC(N)=O)NC(=O)C(CCC(N)=O)NC1=O (stereo not drawn)	VDR inh 12.6µM! (no result: PI5P4Ka inh, PLK1 PBD inh, Rango complex inh, Rango release inh)
O=C1c2cccnc2C(=O)N1c1cccc([N+](=O)[O-])c1	none
COC(=O)c1sc(-c2ccccc2)cc1NC(=O)Nc1ccc(F)cc1	none (no result: PI5P4Ka inh, PLK1 PBD inh, Rango complex inh, Rango release inh)
CCOC(=O)c1cccc(NC(=O)CC(c2cc(OC)c(OC)c(OC)c2)N2Cc3ccccc3C2=O)c1 (stereo not drawn)	none (no result: PI5P4Ka inh, PLK1 PBD inh, Rango complex inh, Rango release inh)
COc1ccc(C2=CC3=C(Br)C(=O)C(C)(OC(=O)C4CCCC4)C(=O)C3=CO2)cc1 (stereo not drawn)	PI5P4Ka inh -68, VDR inh inconclusive, PLK1 PBD inh 24µM, Rango complex inh inconclusive, Rango release inh inconclusive
CCCNC(=O)OCc1cccnc1Sc1ccc(C)cc1	PI5P4Ka inh inconclusive, PLK1 PBD inh 27µM
Cc1cccc(NC(=O)CSc2ncc(-c3ccc(Br)cc3)[nH]2)c1	none (no result: PI5P4Ka inh, PLK1 PBD inh, Rango complex inh, Rango release inh)
O=C1N(O)C2(C=CCCC2)/C(=N\O)C12CCCCC2 (stereo not drawn)	PLK1 PBD inh 30µM
Cc1ccc(/C=N/Nc2ccnc3cc(Cl)ccc23)c(C)c1	PI5P4Ka inh -82, PLK1 PBD inh 27µM
COc1cc(/C=C(\C#N)C(=O)NCCc2ccccc2)cc(OC)c1O	PI5P4Ka inh inconclusive, Rango complex inh inconclusive, Rango release inh inconclusive
CCOC(=O)C1=C(CN2CCN(c3ccc(Cl)cc3)CC2)NC(=O)NC1c1ccc(OC)cc1 (stereo not drawn)	none (no result: PI5P4Ka inh, PLK1 PBD inh, Rango complex inh, Rango release inh)
NC(=O)c1c(N)sc2c1CCC2	PLK1 PBD inh inconclusive, Rango complex inh inconclusive
CCC(=O)N1c2ccc(S(=O)(=O)NCc3cccc(OC)c3)cc2CC1C (stereo not drawn)	none (no result: PI5P4Ka inh, PLK1 PBD inh, Rango complex inh, Rango release inh)
CCC(=O)c1ccc(OCCSc2ncccn2)cc1	PLK1 PBD inh 27µM
Cc1ccc(S(=O)(=O)N(C(=O)c2ccncc2)c2ccc(OC(=O)c3ccncc3)c3ccccc23)cc1	VDR inh inconclusive, PLK1 PBD inh 9.5µM
O=S1(=O)C=C(Sc2nc3cc(Cl)ccc3o2)c2ccccc21	VDR inh inconclusive, PLK1 PBD inh 6.7µM
CCc1ccccc1N1CC23C=CC(O2)C(C(=O)OCC(C)C)C3C1=O (stereo not drawn)	PLK1 PBD inh inconclusive
CCCCn1c(NS(=O)(=O)c2ccccc2)c(S(=O)(=O)c2ccc(C)cc2)c2nc3ccccc3nc21	KAT2A inh inconclusive, VDR inh 50µM, PLK1 PBD inh 27µM, Rango complex inh inconclusive, Rango release inh inconclusive
COc1cccc(-c2ccc3ncnc(NCCN4CCOCC4)c3c2)c1	none (no result: PI5P4Ka inh, PLK1 PBD inh, Rango complex inh, Rango release inh)
CCOc1ccc(N2C(=O)CC(NCc3ccc(S(N)(=O)=O)cc3)C2=O)cc1 (stereo not drawn)	VDR inh inconclusive, PLK1 PBD inh 11µM
Cc1ccc(-c2nn(-c3ccccc3)cc2NC(=O)c2ccccc2)cc1	none
CCC(=O)Nc1ccc(CC)cc1-c1nc2ccccc2n(CC(=O)Nc2cccc(OC)c2)c1=O	none (no result: PI5P4Ka inh, PLK1 PBD inh, Rango complex inh, Rango release inh)
CC(C)(C)N(NS(=O)(=O)c1ccc(F)cc1)c1ccccc1	VDR inh 44.7µM, PLK1 PBD inh inconclusive
Cc1ccc(NC(=O)Nc2ccccc2)nc1	none (no result: KAT2A inh)
Cc1ccccc1N1CCN(C(=O)c2ccccc2NC(=O)c2ccccc2C(=O)O)CC1	PLK1 PBD inh 30µM
CCOc1ccc(-c2nn(-c3ccccc3)cc2/C=C2\SC(=S)N(Cc3ccco3)C2=O)cc1	none
COc1ccc(-c2csc(NNC3=NCCCCC3)n2)cc1	PI5P4Ka inh inconclusive, VDR inh inconclusive, PLK1 PBD inh 6.7µM
C/C(CC1CC(COCC(C)C)OC1=O)=N\Nc1nc(-c2ccccc2)cs1 (stereo not drawn)	VDR inh inconclusive, PLK1 PBD inh 21µM (no result: PI5P4Ka inh)
COc1ccc(-n2nc3ccc(NC(=O)c4c(OC)cccc4OC)cc3n2)cc1	none (no result: PI5P4Ka inh, PLK1 PBD inh, Rango complex inh, Rango release inh)
O=C(CCN1CCN(S(=O)(=O)c2cccc([N+](=O)[O-])c2)CC1)Nc1ccccc1F	PLK1 PBD inh 26.7µM
Cc1ccc(NC(=O)CN(C)C(=O)c2cccc(S(=O)(=O)NCc3ccccc3)c2)cc1	none
